# Laboratory results taken from PubChem BioAssay AID492992 (Johns Hopkins Ion Channel Center, 2010).
# Out of some 4,900 compounds screened, about 2,100 (43%) were called active.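 How the source made its calls: active means thallium signal inhibited by more than 5 SD of the compound-free buffer control wells, on both duplicate plates; inactive means the rest.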 So high a share suggests a set chosen from earlier hits. The list is a sample of the results.
# Molecular target: Potassium channel subfamily K member 9 (Homo sapiens) (UniProt Q9NPC2)
# Sequence (Q9NPC2 whole entry, looked up): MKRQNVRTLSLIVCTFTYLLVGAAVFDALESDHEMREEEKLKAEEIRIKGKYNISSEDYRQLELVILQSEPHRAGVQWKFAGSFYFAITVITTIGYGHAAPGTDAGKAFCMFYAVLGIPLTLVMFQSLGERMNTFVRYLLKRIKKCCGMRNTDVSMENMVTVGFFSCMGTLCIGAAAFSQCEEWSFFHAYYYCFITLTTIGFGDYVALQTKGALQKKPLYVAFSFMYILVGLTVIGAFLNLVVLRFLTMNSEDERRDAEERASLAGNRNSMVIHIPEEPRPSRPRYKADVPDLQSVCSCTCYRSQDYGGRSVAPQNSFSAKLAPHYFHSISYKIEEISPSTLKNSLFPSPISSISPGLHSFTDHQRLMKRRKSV
# Assay: blockers of human TASK-3 (KCNK9) channel – HEK293 cells, thallium flux, duplicate, confirmation (AID 492992);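 on inhibition: 0% = assay buffer control wells without compound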
# Settings: FluxOR thallium flux fluorescence, at 10 µM; hits give high values
row,SMILES,inhibition
1,CCC1=NN(C(=O)Cc2ccc([N+](=O)[O-])cc2)C(O)(c2ccc(Br)cc2)C1 (stereo not drawn),65% (active)
2,O=C(CSCc1ccc(Br)cc1)Nc1ccc(S(=O)(=O)N2CCCCCC2)cc1,inactive
3,CCCCNC(=S)N/N=C1\CCCCc2ccccc21,inactive
4,Cc1cc2ccccn2c1C(=O)c1cccc(S(=O)(=O)N2CCOCC2)c1,inactive
5,Clc1ccc(CSc2nnc(/C=C/c3ccccc3)o2)c(Cl)c1,inactive
6,Cc1ccccc1CSCCNC(=O)c1ccc(N(C)S(=O)(=O)c2ccccc2)cc1,inactive
7,COc1cccc(-c2cnc(OC(C)(C)C)nc2OC(C)(C)C)c1,inactive
8,COc1ccc(C(CCN(Cc2ccc(OC)c(OC)c2)C(=O)CCl)c2ccccc2)cc1 (stereo not drawn),36% (active)
9,CCC(C)(C)n1nnnc1C(c1cccs1)N1CCN(c2nc3ccccc3s2)CC1 (stereo not drawn),39% (active)
10,CCCCN(CC)C(=O)C1CCCN(S(=O)(=O)c2cccc3nsnc23)C1 (stereo not drawn),inactive
11,C=CCN(N=Nc1cccc([N+](=O)[O-])c1)c1cccc([N+](=O)[O-])c1,57.5% (active)
12,N#Cc1nc(Cc2cccc3ccccc23)oc1NCc1ccc2c(c1)OCO2,45% (active)
13,Fc1ccc(Cn2nnnc2C(c2cccs2)N2CCCCCC2)cc1 (stereo not drawn),49% (active)
14,Clc1ccc(Cl)c(Oc2ccc(Oc3nc(Cl)ccc3Cl)cc2)n1,inactive
15,CCOC(=O)C1=C(C)Nc2sc(C(=O)c3ccc(Br)cc3)c(N)c2C1c1ccc(C(=O)OC)cc1 (stereo not drawn),31% (active)
16,FC(F)(F)c1cc(-c2ccco2)nc(NCc2ccc(Cl)cc2)n1,inactive
17,O=C(NCCCc1ccccc1)c1cc(COc2c(F)cccc2F)on1,inactive
18,Clc1cccc(-c2nc3nc4ccccc4nc3n2Cc2ccco2)c1,32% (active)
19,CCOC(=O)[C@@H]1[C@H]2COc3ccc(Br)cc3[C@H]2N2C(=O)N(c3ccc(Cl)cc3)C(=O)[C@@]12C,56.5% (active)
20,Cc1ccc(SCC(=O)c2cc(C)c(OC(=S)N(C)C)c(C)c2)cc1,inactive
21,CCC1(C)Cc2c(sc3[nH]c(=S)n(Cc4ccccc4)c(=O)c23)CO1 (stereo not drawn),inactive
22,Cc1ccc(N2CCN(S(=O)(=O)c3ccc(F)cc3)CC2)c(C)c1,inactive
23,O=C(Nc1ccccc1[N+](=O)[O-])C1C(c2ccccc2)=C1c1ccccc1,40% (active)
24,COC(=O)Cn1cnc2scc(-c3ccc(C)c(C)c3)c2c1=O,inactive
25,Cc1ccnc(N2CCN(C(=O)CSc3nc4ccccc4nc3N3CCCCC3)CC2)c1,inactive

row,SMILES,inhibition
1,Cc1c(C(=O)Nc2ccccn2)oc2ccc(Br)cc12,36% (active)
2,CN(c1ccccc1)S(=O)(=O)c1cccc(NC(=O)Cc2c(F)cccc2Cl)c1,67.5% (active)
3,CN(CCOc1ccccc1)C(=O)c1cc(COc2c(F)cccc2F)on1,inactive
4,CC(C)(C)SCCSC1=CC(=O)CC(c2ccccc2)C1 (stereo not drawn),inactive
5,CCOC(=O)N1CCN(C(=O)COc2ccc3oc4c(c3c2)CCCC4)CC1,inactive
6,O=S(=O)(Nc1cccc(Oc2ccc(Cl)cc2)n1)c1ccc(F)cc1,inactive
7,CCCSc1nc(NCc2ccco2)c2c3c(sc2n1)COC(C)(CC)C3 (stereo not drawn),40% (active)
8,Cc1cc(Oc2ccc(Cl)cc2)nc(SCC(=O)c2ccccc2)n1,34% (active)
9,Cc1ccc(S(=O)(=O)N2CCN(C(=O)COC(=O)c3c(C)cc(C)cc3C)CC2)c(C)c1,inactive
10,C/C(=N\NC(=S)Nc1ccc(C)cc1)c1cc2ccccc2o1,inactive
11,COc1cccc(COc2ccc(N(C)S(=O)(=O)c3ccccc3)cc2)c1,50% (active)
12,Cc1cc(C)cc(NC(=O)CSCc2cnn(-c3ccccc3)c2-n2cccc2)c1,inactive
13,Cc1cccc(NC(=O)N(Cc2cc3cc(C)cc(C)c3[nH]c2=O)CC2COCCO2)c1 (stereo not drawn),inactive
14,CCOC(=O)c1cc2sccc2n1Cc1ccc(C#N)cc1,65% (active)
15,Cc1nc(N2CCN(c3ccccn3)CC2)c2c(C)c(C(=O)Nc3ccc(F)c(Cl)c3)sc2n1,48.5% (active)
16,O=C(COC(=O)/C(=C/c1cccs1)c1cccs1)NCc1ccccc1Cl,29% (active)
17,CCCCCn1c(=O)c(C(=O)OCC)c(Cl)c2ccccc21,45.5% (active)
18,O=C(Nc1nnc(SCc2ccc(Cl)cc2Cl)s1)C1COc2ccccc2O1 (stereo not drawn),inactive
19,O=C(Nc1ccc(Oc2ccccc2)cc1)c1ccco1,50.5% (active)
20,COc1ccc(C(=O)Nc2ccccc2C(=O)N/N=C/c2ccccc2OC)cc1,36.5% (active)
21,CC1=C/C(=N\OS(=O)(=O)c2ccccc2)C=CC1=O,inactive
22,CCOc1ccccc1NC(=O)C12CC3CC(C1)CC(c1ccc(C)cc1)(C3)C2,inactive
23,Cn1nc(-c2ccccc2)c(CSc2cccc(Cl)c2)c1Cl,34.5% (active)
24,Cc1ccccc1N1CCN(Cc2nc(Cc3ccccc3F)no2)CC1,inactive
25,CCCCCC(O)c1cccc(OCc2ccc3ccccc3n2)c1 (stereo not drawn),74.5% (active)

row,SMILES,inhibition
1,Cc1cc(OC(C)C(=O)Nc2ccc(S(=O)(=O)Nc3onc(C)c3C)cc2)cc(C)c1Cl (stereo not drawn),inactive
2,O=C1CC(NNc2ccccc2)C(=O)N1c1cccc(Cl)c1 (stereo not drawn),inactive
3,Cc1ccc(C)c(NC(=S)NNC(=S)Nc2ccc(C(C)C)cc2)c1,inactive
4,O=C(N/N=C/c1ccccn1)c1cccc(NC(=O)c2ccc(Cl)cc2)c1,48% (active)
5,CCCCCCCCn1c2c(c(=N)c3c1CCC3)CCCC2,62.5% (active)
6,COC(=O)C1=C(Nc2ccc(C)cc2)C=C(C)C(C(=O)OC)C1c1ccc(F)cc1 (stereo not drawn),36% (active)
7,CC1(C)CC(N2CCN(C(c3ccccc3)c3ccccc3)CC2)=CC(=[N+]2CCCCC2)C1,68% (active)
8,CCOc1ccc2[nH]c(=O)c(CN(Cc3nnnn3CCc3ccccc3)CC3CCCO3)cc2c1 (stereo not drawn),32% (active)
9,Cc1[nH][nH]c(=O)c1C(c1ccc(-c2ccc(Cl)cc2)o1)c1c(C)[nH][nH]c1=O,inactive
10,CCOc1cccc(OCCCOc2cccc3cccnc23)c1,inactive
11,Brc1ccc(C2CC(c3ccccc3)=Nc3ccccc3N2)cc1 (stereo not drawn),61.5% (active)
12,COc1ccccc1/C=C/C=N/n1c(-c2ccc(Cl)cc2Cl)n[nH]c1=S,inactive
13,CC(C)N(C(=O)CSc1nc(COc2ccccc2)nc2ccccc12)C(C)C,76.5% (active)
14,COc1cccc(NC(=S)N(CCc2c(C)[nH]c3ccccc23)Cc2ccco2)c1,59% (active)
15,COc1cc(Cl)ccc1OCc1cc(C(=O)N2CC[C@@H]3CCCC[C@H]3C2)no1,inactive
16,COc1ccc(C(=O)C2CCCN(C(=O)c3cc(C)on3)C2)cc1F (stereo not drawn),inactive
17,COC(=O)c1cccc(C(=O)N2CCCC(Nc3ccc4c(c3)OCCO4)C2)c1 (stereo not drawn),inactive
18,COc1ccc(-c2n[nH]c3c2CN(C(=O)c2ccc(F)cc2)CC3)cc1,inactive
19,COc1cccc2cc(C(C)N(CCCN3CCOCC3)C(=O)Nc3ccc(Cl)cc3)oc12 (stereo not drawn),42.5% (active)
20,Cc1cccc(C(=O)Nc2ccccc2N2CCN(c3ccc(F)cc3)CC2)c1,40% (active)
21,Cc1cccc(N2CCN(C(=O)c3cccc(S(=O)(=O)N4CCc5ccccc5C4)c3)CC2C)c1 (stereo not drawn),inactive
22,O=C1/C(=C/c2ccc3c(c2)OCO3)CCC/C1=C\c1ccc2c(c1)OCO2,inactive
23,O=C(Nn1c(SCc2ccc([N+](=O)[O-])cc2)nc2ccccc2c1=O)c1ccc(F)cc1,65% (active)
24,Cc1ccccc1CSc1nnc(CCCCCNC(=O)OC(C)(C)C)o1,inactive
25,COc1ccc(C2CC(c3cccs3)=Nc3ccccc3S2)cc1OC (stereo not drawn),40.5% (active)

row,SMILES,inhibition
1,CCCC(=O)n1nc(NCc2ccc(OC)cc2)nc1NCc1ccc(OC)cc1,inactive
2,Cc1ncoc1C(=O)N1CCCC(C(=O)c2ccc3c4c(cccc24)CC3)C1 (stereo not drawn),inactive
3,CCOC(=O)Cc1cc(=O)[nH]c(=O)[nH]1,25% (active)
4,O=C(COc1ccc(Cl)cc1Cl)N/N=C/c1ccccn1,47% (active)
5,Cc1cc(C=O)c(C)n1-c1ccc(NC2CCCCC2)c([N+](=O)[O-])c1,63% (active)
6,Cc1ccc2c(c1)N(C(=O)CCC(=O)N1CCc3ccccc3C1)CCO2,inactive
7,COc1ccc(-c2noc(CSc3ccc(C)cc3)n2)cc1,inactive
8,COC(C(=O)Nc1ccc(S(=O)(=O)Nc2ccc(C)c(C)c2)cc1)c1ccccc1 (stereo not drawn),inactive
9,O=C(OCC(=O)N(CCc1ccccc1)Cc1ccccc1)c1ccccc1[N+](=O)[O-],58.5% (active)
10,CCCCC(=O)Nc1ccccc1N1CCN(c2ccc(F)cc2)CC1,69% (active)
11,COc1cccc(COC(=O)C2CCN(S(=O)(=O)c3ccc(Cl)cc3)CC2)c1OC,inactive
12,CCCCn1ccnc1C(=O)c1cccc(S(=O)(=O)N2c3ccccc3CC2C)c1 (stereo not drawn),62% (active)
13,CCCCCCCCCCOC(=O)Cn1c(COc2cccc(OC)c2)[n+](C)c2ccccc21,67% (active)
14,O=C(NC1Cc2ccccc2C1)c1cc(COc2cccc(C(F)(F)F)c2)on1,inactive
15,CC1=CC(C)(C)N(C(=O)CSc2nnc(-c3ccccc3)o2)c2ccc(C)cc21,inactive
16,CN(CCC(=O)Nc1cc(S(=O)(=O)N(C)C)ccc1Cl)CC(=O)Nc1ccc(F)cc1,51.5% (active)
17,CCC(c1nnnn1Cc1ccco1)N(CCc1ccccc1)Cc1cc2cccc(C)c2[nH]c1=O (stereo not drawn),47% (active)
18,O=C(CNCCC1=CCCCC1)Nc1ccccc1N1CCCCCC1,51.5% (active)
19,Cc1cc(Cl)ccc1C(=O)C1CCCN(C(=O)CCN2CCCO2)C1 (stereo not drawn),inactive
20,COc1ccc(C(=O)C2CCCN(Cc3ccc4nonc4c3)C2)c(C)c1 (stereo not drawn),inactive
21,COc1ccc(OC)c(C(=O)c2coc3ccc(OC)cc23)c1,47% (active)
22,O=C(NCc1ccccc1)C1=C[C@@H](C2CCCCC2)C[C@@H](OCc2ccc(CO)cc2)O1,inactive
23,Cc1ccc(C2=NN(C)c3nc4ccccc4n3C2)cc1,inactive
